# Measured values: PubChem BioAssay AID1159580 (chemical genetic matrix, 2015)
# Out of some 5,500 compounds screened, about 2,000 (36%) were called active. Roughly 18% stayed inconclusive and do not appear here. The list shows a part of the results. Values without a mark were called inactive. No stated cut-off is given here; in the data, active means normalized growth mostly below about 0.91 (no sharp cut-off); inconclusive means no clear call, values can overlap the other calls; inactive means mostly above about 0.92.
# Assay: chemical genetic growth profiling, strain panel (AID 1159580);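 further: tested at 20 µM; growth read once vehicle control cultures reached saturation at 30 °C; 1 = growth at the plate median or of vehicle wells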
# Conditions: S. cerevisiae deletion strains, growth OD
# [1] = locus YAL013W, strain DEP1, stronger effect = lower value
# [2] = locus YDL101C, strain DUN1, stronger effect = lower value
# [3] = locus YGR078C, strain PAC10, stronger effect = lower value
# [4] = locus YHR030C, strain SLT2, stronger effect = lower value
# [5] = locus YJR075W, strain HOC1, stronger effect = lower value
# [6] = locus YMR307W, strain GAS1, stronger effect = lower value
# [7] = locus YNL153C, strain GIM3, stronger effect = lower value
# [8] = locus YNL322C, strain KRE1, stronger effect = lower value
# [9] = locus YPL055C, strain LGE1, stronger effect = lower value
# [10] = locus YPL241C, strain CIN2, stronger effect = lower value
# [11] = locus YAL040C, strain CLN3, stronger effect = lower value
# [12] = locus YCL061C, strain MRC1 (second series), stronger effect = lower value
# [13] = locus YDR363W, strain ESC2, stronger effect = lower value
# [14] = locus YER002W, strain NOP16, stronger effect = lower value
# [15] = locus YGR229C, strain SMI1, stronger effect = lower value
# [16] = locus YNL175C, strain NOP13, stronger effect = lower value
# [17] = locus YNL197C, strain WHI3, stronger effect = lower value
# [18] = locus YNL224C, strain SQS1, stronger effect = lower value
# [19] = locus YOR083W, strain WHI5 (second series), stronger effect = lower value
# [20] = locus YDR150W, strain NUM1, stronger effect = lower value
compound,measurement,setting,value
O=C1CC(c2ccccc2)=NO1,normalized growth,[1],0.683 (active)
same,normalized growth,"locus YBR229C, strain ROT2, stronger effect = lower value",0.336 (active)
same,normalized growth,[2],0.395 (active)
same,normalized growth,"locus YEL061C, strain CIN8, stronger effect = lower value",0.862 (active)
same,normalized growth,[3],0.174 (active)
same,normalized growth,[4],0.615 (active)
same,normalized growth,"locus YHR087W, strain rtc3, stronger effect = lower value",0.419 (active)
same,normalized growth,"locus YJL187C, strain SWE1, stronger effect = lower value",0.298 (active)
same,normalized growth,"locus YJR043C, strain POL32, stronger effect = lower value",0.566 (active)
same,normalized growth,[5],0.3 (active)
same,normalized growth,"locus YKL190W, strain CNB1, stronger effect = lower value",0.987
same,normalized growth,"locus YLR039C, strain RIC1, stronger effect = lower value",1.11
same,normalized growth,"locus YLR058C, strain SHM2 (second series), stronger effect = lower value",0.431 (active)
same,normalized growth,"locus YLR085C, strain ARP6, stronger effect = lower value",0.432 (active)
same,normalized growth,"locus YLR262C, strain YPT6, stronger effect = lower value",1.08
same,normalized growth,"locus YML094W, strain GIM5, stronger effect = lower value",0.743 (active)
same,normalized growth,"locus YMR219W, strain ESC1, stronger effect = lower value",0.26 (active)
same,normalized growth,[6],0.511 (active)
same,normalized growth,[7],0.0697 (active)
same,normalized growth,"locus YNL298W, strain CLA4 (second series), stronger effect = lower value",0.797 (active)
same,normalized growth,[8],0.737 (active)
same,normalized growth,"locus YNR030W, strain Alg12, stronger effect = lower value",0.803 (active)
same,normalized growth,[9],0.666 (active)
same,normalized growth,[10],0.68 (active)
same,normalized growth,"locus YPR135W, strain CTF4, stronger effect = lower value",0.528 (active)
CSc1c(C#N)c(-c2ccc(Cl)cc2)nn1C(=O)c1ccccc1Cl,normalized growth,"locus YAR019C, strain CDC15, stronger effect = lower value",0.966
same,normalized growth,"locus YBL105C, strain PKC1, stronger effect = lower value",0.95
same,normalized growth,"locus YBR135W, strain CKS1, stronger effect = lower value",0.957
same,normalized growth,"locus YBR136W, strain MEC1, stronger effect = lower value",0.951
same,normalized growth,"locus YBR160W, strain CDC28, stronger effect = lower value",0.951
same,normalized growth,"locus YDL017W, strain CDC7, stronger effect = lower value",0.946
same,normalized growth,"locus YDL028C, strain MPS1, stronger effect = lower value",0.951
same,normalized growth,[2],0.94
same,normalized growth,"locus YDL108W, strain KIN28, stronger effect = lower value",0.954
same,normalized growth,"locus YDL132W, strain cdc53, stronger effect = lower value",0.948
same,normalized growth,"locus YDL214C, strain PRR2, stronger effect = lower value",0.964
same,normalized growth,"locus YDR052C, strain DBF4, stronger effect = lower value",0.957
same,normalized growth,"locus YDR054C, strain cdc34, stronger effect = lower value",0.941
same,normalized growth,"locus YDR226W, strain ADK1, stronger effect = lower value",0.933
same,normalized growth,"locus YDR477W, strain SNF1, stronger effect = lower value",0.938
same,normalized growth,"locus YER123W, strain YCK3, stronger effect = lower value",0.946
same,normalized growth,"locus YER133W, strain GLC7, stronger effect = lower value",0.962
same,normalized growth,"locus YFL009W, strain cdc4, stronger effect = lower value",0.951
same,normalized growth,"locus YFL029C, strain CAK1, stronger effect = lower value",0.958
same,normalized growth,"locus YFR003C, strain YPI1, stronger effect = lower value",0.954
same,normalized growth,"locus YFR019W, strain FAB1, stronger effect = lower value",1
same,normalized growth,"locus YFR028C, strain CDC14, stronger effect = lower value",0.948
same,normalized growth,"locus YGR040W, strain KSS1, stronger effect = lower value",0.931
same,normalized growth,"locus YGR052W, strain FMP48, stronger effect = lower value",0.97
same,normalized growth,"locus YGR092W, strain DBF2, stronger effect = lower value",0.895
same,normalized growth,[4],1.03
same,normalized growth,"locus YHR079C, strain IRE1, stronger effect = lower value",1.03
same,normalized growth,"locus YHR082C, strain KSP1, stronger effect = lower value",1.01
same,normalized growth,"locus YHR205W, strain SCH9, stronger effect = lower value",0.872
same,normalized growth,"locus YIL147C, strain SLN1, stronger effect = lower value",0.949
same,normalized growth,"locus YJL095W, strain BCK1, stronger effect = lower value",0.9
same,normalized growth,"locus YJL128C, strain PBS2, stronger effect = lower value",0.921
same,normalized growth,"locus YJL157C, strain FAR1, stronger effect = lower value",0.965
same,normalized growth,"locus YJR016C, strain ILV3, stronger effect = lower value",0.945
same,normalized growth,"locus YJR066W, strain TOR1 (second series), stronger effect = lower value",0.946
same,normalized growth,"locus YJR066W, strain TOR1, stronger effect = lower value",1
same,normalized growth,"locus YKL048C, strain ELM1, stronger effect = lower value",0.981
same,normalized growth,"locus YKL067W, strain YNK1, stronger effect = lower value",0.969
same,normalized growth,"locus YKL101W, strain HSL1, stronger effect = lower value",0.933
same,normalized growth,"locus YKL193C, strain SDS22, stronger effect = lower value",0.957
same,normalized growth,"locus YKL203C, strain TOR2, stronger effect = lower value",1.06
same,normalized growth,"locus YLR113W, strain HOG1, stronger effect = lower value",0.76 (active)
same,normalized growth,"locus YLR133W, strain CKI1, stronger effect = lower value",0.969
same,normalized growth,"locus YLR403W, strain SFP1, stronger effect = lower value",0.889
same,normalized growth,"locus YML070W, strain DAK1, stronger effect = lower value",0.948
same,normalized growth,"locus YMR001C, strain CDC5, stronger effect = lower value",0.957
same,normalized growth,"locus YMR205C, strain PFK2 (second series), stronger effect = lower value",0.969
same,normalized growth,"locus YMR277W, strain FCP1, stronger effect = lower value",0.966
same,normalized growth,"locus YNL006W, strain LST8, stronger effect = lower value",0.975
same,normalized growth,"locus YNL020C, strain ARK1, stronger effect = lower value",0.958
same,normalized growth,"locus YNL161W, strain CBK1, stronger effect = lower value",0.958
same,normalized growth,"locus YNL183C, strain NPR1, stronger effect = lower value",0.969
same,normalized growth,"locus YNL207W, strain RIO2, stronger effect = lower value",0.938
same,normalized growth,"locus YNL222W, strain SSU72, stronger effect = lower value",0.963
same,normalized growth,"locus YNL307C, strain MCK1 (second series), stronger effect = lower value",0.921
same,normalized growth,"locus YOL078W, strain AVO1, stronger effect = lower value",0.958
same,normalized growth,"locus YOL136C, strain PFK27, stronger effect = lower value",0.936
same,normalized growth,"locus YOR061W, strain CKA2, stronger effect = lower value",0.975
same,normalized growth,"locus YOR119C, strain RIO1, stronger effect = lower value",1.01
same,normalized growth,"locus YOR231W, strain MKK1, stronger effect = lower value",0.917
same,normalized growth,"locus YOR329C, strain SCD5, stronger effect = lower value",0.956
same,normalized growth,"locus YPL031C, strain PHO85, stronger effect = lower value",0.934
same,normalized growth,"locus YPL153C, strain RAD53, stronger effect = lower value",0.936
same,normalized growth,"locus YPL204W, strain HRR25, stronger effect = lower value",0.942
same,normalized growth,"locus YPL209C, strain IPL1, stronger effect = lower value",0.958
same,normalized growth,"locus YPL256C, strain CLN2, stronger effect = lower value",1.07
same,normalized growth,"locus YPR025C, strain CCL1, stronger effect = lower value",0.958
same,normalized growth,"locus YPR106W, strain ISR1, stronger effect = lower value",0.939
same,normalized growth,"locus YPR111W, strain DBF20, stronger effect = lower value",0.947
same,normalized growth,"strain NNK1, stronger effect = lower value",0.959
same,normalized growth,"strain TSCII, stronger effect = lower value",0.958
CCCN1CCc2cccc3c2[C@H]1Cc1ccc(O)c(O)c1-3,normalized growth,[11],0.955
same,normalized growth,[12],0.516 (active)
same,normalized growth,[13],0.79 (active)
same,normalized growth,[14],0.975
same,normalized growth,[15],0.186 (active)
same,normalized growth,[6],0.481 (active)
same,normalized growth,[7],0.534 (active)
same,normalized growth,[16],0.96
same,normalized growth,[17],0.985
same,normalized growth,[18],0.996
same,normalized growth,[19],0.631 (active)
same,normalized growth,[9],0.23 (active)
CCCN1CCO[C@@H]2c3cc(O)ccc3OC[C@H]21,normalized growth,[1],0.981
same,normalized growth,[11],1.09
same,normalized growth,[12],1
same,normalized growth,[20],0.999
same,normalized growth,[13],1.03
same,normalized growth,[14],0.989
same,normalized growth,[3],1.01
same,normalized growth,[5],0.993
same,normalized growth,[6],0.981
same,normalized growth,[7],0.97
same,normalized growth,[16],1.02
same,normalized growth,[17],1
same,normalized growth,[18],0.993
same,normalized growth,[19],1.02
CCCN1CCOC2c3cc(O)ccc3OCC21 (stereo not drawn),normalized growth,[11],0.983
same,normalized growth,[12],0.993
same,normalized growth,[20],0.988
same,normalized growth,[13],0.96
same,normalized growth,[14],1
same,normalized growth,[15],1.03
same,normalized growth,[5],1.01
same,normalized growth,"locus YMR263W, strain SAP30, stronger effect = lower value",1
same,normalized growth,[6],1.02
same,normalized growth,"locus YNL128W, strain TEP1, stronger effect = lower value",0.993
same,normalized growth,[16],0.984
same,normalized growth,[17],0.975
same,normalized growth,[18],1
same,normalized growth,[8],0.994
same,normalized growth,[19],0.983
same,normalized growth,[10],0.998
